Laboratory results reported in the supplement of paper PMC10849652.
About 7,900 targets were measured; listed, in parts, are those with a hit and a random draw of the rest. About 0.6% of all pairs of compound and target were hits. A number with no mark means an inactive call.

Experiments:
Experiment in all cases: log2 fold change, soluble protein after heating vs DMSO (PISA); higher = thermal stabilisation; K562 cells, 10 uM, 30 min; active = over 0.2 and 3.5 SD of the protein, either way, in both replicates (recomputed)
[1] = compound: C#Cc1cccc(Nc2ncnc3cc(OCCOC)c(OCCOC)cc23)c1 [erlotinib]
In short: (§1)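 K562 cells (2×10^6 cells/mL) were treated with 10 μM compound for 30 min, and aliquots were heated for 3 min over 48°C-58°C. Pooled aliquots were extracted in PBS with 0.5% NP-40 at 4°C, and the supernatant after 21,000xg for 90 min was measured by TMTpro 16plex LC-MS/MS with channel sums equalised. Reported thermal stability, relative to control samples and from duplicates, is a log2 fold change.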

[2] = compound: C/C(=N\NC(=O)C1=CC(=CC=C1)S(=O)(=O)N2CCOCC2)/C3=C(C=CC(=C3)Cl)O
In short: as §1

[3] = compound: C1=CC(=C(C=C1Cl)C2=NC3=NC=CN=C3C(=N2)NC4=CC=NC=C4)F
In short: as §1

[4] = compound: C1=CC(=CC=C1C2=NC3=C(N2)C=C(C=C3)C(=O)N)OC4=CC=C(C=C4)Cl
In short: as §1

[5] = compound: C1=CC2=C(C=CC(=C2)/C=C\3/C(=O)NC(=NCC4=CC=CS4)S3)N=C1
In short: as §1

[6] = compound: C1=CC2=NC=CN=C2C=C1/C=C/3\C(=O)NC(=O)S3
In short: as §1

[7] = compound: C1=CC=C(C=C1)C2=NC(=C(N2)C3=CC=NC=C3)C4=CC(=C(C=C4)Cl)O
In short: as §1

[8] = compound: C1=CC=C2C(=C1)C3=NNC4=CC=CC(=C43)C2=O
In short: as §1

[9] = compound: C1CCN(C1)C(=O)NC2=CC=CC(=C2)NC3=NC=C(C(=N3)NCCC4=CN=CN4)Br
In short: as §1

[10] = compound: C1CN(CCC1(CC2=CC=C(C=C2)Cl)N)C3=NC=NC4=C3C=CN4
In short: as §1

UniProt P18065, sequence (P18065 whole entry, looked up): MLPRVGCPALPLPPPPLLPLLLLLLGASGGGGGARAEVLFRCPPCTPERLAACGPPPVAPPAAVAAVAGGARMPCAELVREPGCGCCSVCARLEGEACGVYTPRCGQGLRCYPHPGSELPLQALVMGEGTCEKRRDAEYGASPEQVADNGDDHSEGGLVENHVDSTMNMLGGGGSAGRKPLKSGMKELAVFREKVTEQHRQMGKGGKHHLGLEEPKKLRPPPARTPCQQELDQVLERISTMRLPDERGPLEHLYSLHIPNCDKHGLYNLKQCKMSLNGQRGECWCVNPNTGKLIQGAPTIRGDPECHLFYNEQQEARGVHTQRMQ
UniProt Q68DH5, sequence (Q68DH5 whole entry, looked up): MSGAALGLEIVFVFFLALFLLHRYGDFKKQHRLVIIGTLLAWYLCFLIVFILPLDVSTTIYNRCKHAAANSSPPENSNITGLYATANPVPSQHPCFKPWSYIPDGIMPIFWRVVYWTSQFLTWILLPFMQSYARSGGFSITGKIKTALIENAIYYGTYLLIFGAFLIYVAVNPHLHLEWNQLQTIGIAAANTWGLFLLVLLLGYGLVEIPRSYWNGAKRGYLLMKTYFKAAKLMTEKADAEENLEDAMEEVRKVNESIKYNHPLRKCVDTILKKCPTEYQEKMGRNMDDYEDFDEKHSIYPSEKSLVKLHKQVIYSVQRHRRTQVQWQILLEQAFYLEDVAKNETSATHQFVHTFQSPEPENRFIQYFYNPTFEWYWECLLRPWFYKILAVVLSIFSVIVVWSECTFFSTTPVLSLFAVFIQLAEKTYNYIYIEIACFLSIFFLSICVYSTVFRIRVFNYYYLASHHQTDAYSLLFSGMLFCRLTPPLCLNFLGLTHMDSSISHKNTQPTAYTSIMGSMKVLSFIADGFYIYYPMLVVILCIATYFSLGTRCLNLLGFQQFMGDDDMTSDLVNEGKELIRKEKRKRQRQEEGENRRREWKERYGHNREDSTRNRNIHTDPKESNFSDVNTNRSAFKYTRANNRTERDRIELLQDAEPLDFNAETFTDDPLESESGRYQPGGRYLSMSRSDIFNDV
UniProt O95568, sequence (O95568 whole entry, looked up): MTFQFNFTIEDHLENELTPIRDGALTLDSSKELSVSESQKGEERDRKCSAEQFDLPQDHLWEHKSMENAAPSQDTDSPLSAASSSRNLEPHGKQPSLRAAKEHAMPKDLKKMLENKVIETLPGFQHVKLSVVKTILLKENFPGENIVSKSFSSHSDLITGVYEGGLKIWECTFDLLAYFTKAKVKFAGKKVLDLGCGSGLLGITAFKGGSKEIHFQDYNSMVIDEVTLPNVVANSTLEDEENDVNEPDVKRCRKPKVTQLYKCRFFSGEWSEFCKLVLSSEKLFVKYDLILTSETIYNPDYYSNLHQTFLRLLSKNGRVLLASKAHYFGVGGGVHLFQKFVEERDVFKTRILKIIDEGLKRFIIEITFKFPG
UniProt Q9NWZ3, sequence (Q9NWZ3 whole entry, looked up): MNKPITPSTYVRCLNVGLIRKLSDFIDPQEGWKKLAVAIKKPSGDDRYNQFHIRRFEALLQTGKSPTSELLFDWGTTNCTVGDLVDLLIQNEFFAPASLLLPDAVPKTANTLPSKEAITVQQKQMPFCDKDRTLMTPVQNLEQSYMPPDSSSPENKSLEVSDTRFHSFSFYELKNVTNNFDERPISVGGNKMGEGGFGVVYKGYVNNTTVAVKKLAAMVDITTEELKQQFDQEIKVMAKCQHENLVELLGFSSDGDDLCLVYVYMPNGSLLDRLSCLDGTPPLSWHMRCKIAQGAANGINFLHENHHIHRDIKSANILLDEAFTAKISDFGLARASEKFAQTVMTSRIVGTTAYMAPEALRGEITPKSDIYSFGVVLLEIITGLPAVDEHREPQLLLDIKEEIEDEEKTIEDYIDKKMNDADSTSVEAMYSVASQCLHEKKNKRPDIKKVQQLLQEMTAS
UniProt Q6UB28, sequence (Q6UB28 whole entry, looked up): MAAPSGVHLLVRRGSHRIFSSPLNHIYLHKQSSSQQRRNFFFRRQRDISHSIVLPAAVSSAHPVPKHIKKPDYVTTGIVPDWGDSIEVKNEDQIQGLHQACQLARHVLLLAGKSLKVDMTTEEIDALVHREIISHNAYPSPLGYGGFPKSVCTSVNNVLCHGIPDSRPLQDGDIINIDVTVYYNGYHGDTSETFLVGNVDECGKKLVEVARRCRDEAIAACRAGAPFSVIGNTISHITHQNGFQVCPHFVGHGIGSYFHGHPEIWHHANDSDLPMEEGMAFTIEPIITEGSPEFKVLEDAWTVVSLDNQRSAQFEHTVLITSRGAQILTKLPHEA
UniProt Q9Y2E5, sequence (Q9Y2E5 whole entry, looked up): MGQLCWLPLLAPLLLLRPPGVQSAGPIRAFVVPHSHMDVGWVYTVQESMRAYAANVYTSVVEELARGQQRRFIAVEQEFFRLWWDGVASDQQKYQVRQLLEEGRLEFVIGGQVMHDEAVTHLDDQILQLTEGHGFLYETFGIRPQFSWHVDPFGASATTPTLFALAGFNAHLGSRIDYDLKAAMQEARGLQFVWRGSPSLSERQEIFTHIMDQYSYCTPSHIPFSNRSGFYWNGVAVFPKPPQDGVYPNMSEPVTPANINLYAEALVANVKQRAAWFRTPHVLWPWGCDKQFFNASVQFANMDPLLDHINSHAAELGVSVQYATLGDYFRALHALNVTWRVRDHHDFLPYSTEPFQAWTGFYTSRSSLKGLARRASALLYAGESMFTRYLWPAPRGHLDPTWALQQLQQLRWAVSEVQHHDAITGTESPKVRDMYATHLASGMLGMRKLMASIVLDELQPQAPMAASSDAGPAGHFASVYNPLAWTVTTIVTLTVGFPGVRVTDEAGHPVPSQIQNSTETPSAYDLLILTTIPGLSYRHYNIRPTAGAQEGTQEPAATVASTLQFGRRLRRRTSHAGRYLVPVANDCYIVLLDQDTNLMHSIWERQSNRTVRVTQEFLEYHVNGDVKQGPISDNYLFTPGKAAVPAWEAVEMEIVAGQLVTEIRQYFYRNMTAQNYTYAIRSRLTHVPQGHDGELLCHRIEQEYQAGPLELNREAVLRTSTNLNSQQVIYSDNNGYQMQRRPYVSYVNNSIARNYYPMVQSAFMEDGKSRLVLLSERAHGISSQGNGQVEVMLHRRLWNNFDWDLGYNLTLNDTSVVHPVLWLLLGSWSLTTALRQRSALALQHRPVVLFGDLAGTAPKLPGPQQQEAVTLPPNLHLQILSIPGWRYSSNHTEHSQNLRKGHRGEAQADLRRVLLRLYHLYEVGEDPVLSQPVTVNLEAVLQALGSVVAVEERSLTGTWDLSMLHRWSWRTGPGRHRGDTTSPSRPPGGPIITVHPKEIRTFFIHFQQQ
UniProt Q86V48, sequence (Q86V48 whole entry, looked up): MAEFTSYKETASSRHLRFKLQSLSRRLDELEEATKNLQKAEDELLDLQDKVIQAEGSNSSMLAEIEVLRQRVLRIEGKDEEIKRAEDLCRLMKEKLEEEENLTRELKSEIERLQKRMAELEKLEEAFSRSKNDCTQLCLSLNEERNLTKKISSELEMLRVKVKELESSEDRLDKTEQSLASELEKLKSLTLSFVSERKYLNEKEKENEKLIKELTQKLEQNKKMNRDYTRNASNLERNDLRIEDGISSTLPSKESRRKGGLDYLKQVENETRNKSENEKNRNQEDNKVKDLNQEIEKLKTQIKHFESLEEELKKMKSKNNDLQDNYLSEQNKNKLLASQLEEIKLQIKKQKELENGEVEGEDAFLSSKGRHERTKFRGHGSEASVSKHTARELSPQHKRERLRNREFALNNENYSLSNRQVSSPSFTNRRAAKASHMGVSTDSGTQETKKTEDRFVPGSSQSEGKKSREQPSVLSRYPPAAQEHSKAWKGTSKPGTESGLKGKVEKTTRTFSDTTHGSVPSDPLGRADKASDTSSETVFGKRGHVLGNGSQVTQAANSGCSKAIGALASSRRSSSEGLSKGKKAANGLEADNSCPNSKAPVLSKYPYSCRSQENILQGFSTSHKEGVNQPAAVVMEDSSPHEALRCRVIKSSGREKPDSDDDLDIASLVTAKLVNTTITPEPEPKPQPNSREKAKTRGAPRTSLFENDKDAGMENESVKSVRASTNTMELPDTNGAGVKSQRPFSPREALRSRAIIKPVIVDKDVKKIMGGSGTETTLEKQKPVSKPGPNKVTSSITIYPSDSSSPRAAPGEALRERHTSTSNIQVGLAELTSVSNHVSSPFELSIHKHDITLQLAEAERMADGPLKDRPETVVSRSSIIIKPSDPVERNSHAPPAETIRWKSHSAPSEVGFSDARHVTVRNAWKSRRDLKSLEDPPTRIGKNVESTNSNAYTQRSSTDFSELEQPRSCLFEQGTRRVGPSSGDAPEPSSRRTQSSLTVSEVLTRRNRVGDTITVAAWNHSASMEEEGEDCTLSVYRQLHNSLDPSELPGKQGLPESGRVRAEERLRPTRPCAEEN
UniProt Q03252, sequence (Q03252 whole entry, looked up): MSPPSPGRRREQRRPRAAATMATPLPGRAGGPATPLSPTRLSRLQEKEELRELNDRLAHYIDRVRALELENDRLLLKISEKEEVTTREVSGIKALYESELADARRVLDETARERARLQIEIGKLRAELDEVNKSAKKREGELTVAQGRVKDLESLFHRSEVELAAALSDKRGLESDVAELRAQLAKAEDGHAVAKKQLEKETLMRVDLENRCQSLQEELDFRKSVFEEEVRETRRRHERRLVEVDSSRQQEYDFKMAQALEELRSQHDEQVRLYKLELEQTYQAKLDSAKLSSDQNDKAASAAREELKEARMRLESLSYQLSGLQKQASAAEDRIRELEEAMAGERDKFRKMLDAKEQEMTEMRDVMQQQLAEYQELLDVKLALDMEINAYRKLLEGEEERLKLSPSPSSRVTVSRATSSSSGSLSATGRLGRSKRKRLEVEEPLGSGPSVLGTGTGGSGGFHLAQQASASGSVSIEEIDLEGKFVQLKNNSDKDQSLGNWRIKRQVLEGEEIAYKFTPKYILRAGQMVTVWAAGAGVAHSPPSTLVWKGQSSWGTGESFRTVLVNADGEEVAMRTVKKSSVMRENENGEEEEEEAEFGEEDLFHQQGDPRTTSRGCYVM

| Target | log2 fold change [1] | log2 fold change [2] | log2 fold change [3] | log2 fold change [4] | log2 fold change [5] | log2 fold change [6] | log2 fold change [7] | log2 fold change [8] | log2 fold change [9] | log2 fold change [10] |
| --- | --- | --- | --- | --- | --- | --- | --- | --- | --- | --- |
| LUZP1 (UniProt Q86V48) | -0.094 | -0.035 | -0.328 | -0.01 | -0.131 | -0.095 | -0.091 | -0.187 | -0.06 | -0.297 |
| LRBA, A0A494BZW2 | 0.111 | 0.022 | 0.283 | 0.124 | -0.055 | 0.061 | -0.105 | -0.013 | 0.097 | 0.189 |
| MFSD8 (UniProt Q8NHS3) | 0.047 | -0.018 | -0.012 | -0.089 | 0.009 | 0.166 | 0 | -0.054 | -0.033 | -0.091 |
| KCT2 (UniProt Q8NC54) | 0.069 | 0.019 | 0.064 | 0.061 | -0.005 | 0.075 | 0.096 | -0.005 | -0.028 | 0.056 |
| MARK3 (UniProt P27448) | 0.009 | 0.116 | -0.031 | 0.014 | 0 | 0.008 | -0.032 | -0.578 (active) | -0.221 | -0.208 |
| IPO9 (UniProt Q96P70) | -0.021 | 0.073 | 0.01 | -0.061 | 0.023 | 0.096 | -0.035 | -0.024 | -0.02 | 0.052 |
| MEAK7 (UniProt Q6P9B6) | 0.015 | -0.005 | 0.023 | 0.054 | 0.069 | 0.014 | -0.062 | 0.092 | -0.042 | -0.017 |
| MAN2B2 (UniProt Q9Y2E5) | -0.035 | 0.005 | -0.008 | -0.003 | 0.076 | 0.025 | -0.07 | 0.063 | -0.02 | -0.186 |
| IGF2R (UniProt P11717) | -0.052 | 0 | 0 | 0.025 | -0.012 | 0.003 | 0.009 | -0.021 | 0.002 | 0.012 |
| LRPPRC (UniProt P42704) | 0.265 | 0.526 | 0.002 | -0.255 | 0.204 | -0.148 | 0.185 | -0.223 | -0.133 | -0.197 |
| LMBRD2 (UniProt Q68DH5) | 0.015 | -0.007 | 0.097 | 0.011 | 0.022 | 0.038 | 0.016 | -0.118 | -0.073 | 0.1 |
| IMMP1L (UniProt Q96LU5) | 0.053 | -0.018 | 0.01 | -0.017 | 0.104 | -0.022 | -0.084 | -0.046 | 0.041 | 0.013 |
| LTV1 (UniProt Q96GA3) | -0.079 | -0.073 | -0.275 | 0.041 | -0.037 | 0.013 | -0.055 | 0.046 | 0.143 | -0.284 |
| LIAS (UniProt O43766) | 0.068 | -0.24 (active) | 0.011 | 0.019 | 0.014 | 0.007 | -0.273 | 0.009 | 0.028 | 0 |
| MIEF1 (UniProt L0R8F8) | 0.025 | 0.102 | 0.021 | -0.022 | -0.073 | -0.072 | 0.033 | 0.02 | -0.107 | 0.019 |
| IRAK4 (UniProt Q9NWZ3) | 0.041 | -0.009 | 0.068 | -0.038 | 0.059 | -0.023 | 0.011 | -0.004 | 0.069 | -0.074 |
| METAP1D (UniProt Q6UB28) | -0.061 | -0.307 | -0.02 | 0.025 | -0.004 | -0.014 | 0.005 | -0.002 | -0.018 | 0.033 |
| LMNB2 (UniProt Q03252) | 0.027 | 0.062 | 0.001 | 0.025 | -0.042 | 0.099 | -0.066 | -0.186 | -0.167 | 0.001 |
| IGFBP2 (UniProt P18065) | -0.074 | -0.023 | -0.146 | 0.3 | 0.054 | 0.03 | 0.09 | -0.209 | 0.065 | 0.039 |
| KRAS isoform 2 (UniProt P01116) | -0.035 | -0.011 | 0.006 | 0.029 | 0.005 | 0.019 | 0.002 | -0.03 | 0.045 | -0.084 |
| IMMT isoform 2 (UniProt Q16891) | -0.057 | 0.043 | 0.051 | -0.022 | -0.07 | -0.021 | -0.026 | 0.021 | 0.007 | 0.047 |
| LARP1 (UniProt Q6PKG0) | -0.051 | 0.002 | -0.11 | 0.085 | -0.025 | -0.001 | -0.081 | -0.067 | 0.046 | -0.172 |
| ME2 (UniProt P23368) | -0.017 | -0.017 | 0.01 | -0.078 | 0.036 | -0.024 | 0.055 | -0.061 | 0.008 | 0.081 |
| MICU2 (UniProt Q8IYU8) | -0.013 | -0.013 | -0.06 | -0.002 | -0.038 | -0.015 | 0.103 | 0.018 | 0.045 | -0.042 |
| IMMT isoform 4 (UniProt Q16891) | -0.027 | 0.026 | 0.057 | -0.006 | -0.021 | 0.011 | 0.012 | 0.001 | 0.012 | -0.013 |
| KDM1A isoform 2 (UniProt O60341) | 0.059 | 0.039 | 0.006 | -0.028 | 0.075 | -0.015 | 0.059 | -0.026 | -0.03 | -0.069 |
| MED12 isoform 2 (UniProt Q93074) | 0.022 | 0.04 | -0.031 | 0.188 | 0.101 | 0.121 | 0.012 | -0.361 | 0.193 | -0.11 |
| METTL18 (UniProt O95568) | -0.042 | -0.037 | -0.08 | 0.027 | 0.038 | 0.046 | -0.039 | -0.06 | 0.028 | 0.078 |
| KLC2 (UniProt Q9H0B6) | 0.036 | 0.063 | 0.008 | -0.044 | 0.078 | 0.025 | -0.039 | 0.006 | -0.063 | -0.007 |
| MED7 (UniProt O43513) | 0.065 | -0.109 | 0.041 | 0.053 | 0.065 | 0.015 | 0.017 | -0.152 | -0.114 | 0.039 |
